Bioassay records deposited in PubChem by several laboratories.
Lmaj promast = reduces viability of Leishmania major promastigotes | resazurin fluorescence viability | inhibition, % at 10 µM | 200,000 tested, 9% active | AID 1063; in the data active = inhibition above about 50%;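 note: promastigotes grown with compound for 44 hours at 28 °C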
WT yeast gro inh = growth inhibition of WT yeast, mitochondrial fusion screen; inhibition, % at 10 µM; 190,000 tested, 2.1% active; mitochondrial fusion phenotypic screen, WT strain; in the data active = inhibition above about 58%; tested in S. cerevisiae
KCC2 mod = KCC2 (human) Cl- transport modulation | 190,000 tested, 2.2% active | Q9H2X9 | AID 1456 | KCC2 cells, thallium flux FluoZin-2 fluorescence | B-score of Tl+ flux slope (higher = more flux/activation; lower = inhibition) at 10 µM;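 active = thallium flux slope and its plate-corrected score both differing from the plate sample mean at a set confidence after two filtering rounds, in either direction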;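 note: slope of fluorescence scaled to starting intensity during 10 to 20 s after thallium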
m-calpain inh = blocks pig calpain II enzyme activity; purified calpain II, fluorogenic peptide substrate, 30 min; inhibition, % at 16 µM; 220,000 tested, 0.37% active; AID 1236;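 active = inhibition above about 50%, limit read from the data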
ROMK primary = modulators of human ROMK potassium channel. Tet-inducible ROMK, thallium flux fluorescence; actives lie on both sides. 130,000 tested, 2% active. AID 1918. B-score at 10 µM. P48048;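 active = signal ratio slope over the read window, or its plate-corrected B-score, at least 3 SD from the plate mean, either direction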;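 note: B-score of the F/F0 ratio slope over 7 to 12 s after thallium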
Target sequence (P48048 whole entry, looked up): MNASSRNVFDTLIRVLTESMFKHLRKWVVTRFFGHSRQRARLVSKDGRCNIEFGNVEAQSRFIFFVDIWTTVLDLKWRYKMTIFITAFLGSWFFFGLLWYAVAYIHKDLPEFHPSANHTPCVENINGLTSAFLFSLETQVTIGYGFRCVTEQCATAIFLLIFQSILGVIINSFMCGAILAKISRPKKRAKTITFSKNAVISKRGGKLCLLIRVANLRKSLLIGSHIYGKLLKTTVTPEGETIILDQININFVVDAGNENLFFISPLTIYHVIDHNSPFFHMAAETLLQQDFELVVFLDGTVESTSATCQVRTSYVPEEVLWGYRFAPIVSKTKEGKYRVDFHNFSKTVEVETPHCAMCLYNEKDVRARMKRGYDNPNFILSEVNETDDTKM
KCC2 secondary = KCC2 (human) modulation, secondary assay; normalised thallium flux (F/F0 slope) at 10 µM; 3,700 tested, 15% active; HEK293-KCC2, thallium flux, FluoZin2 fluorescence; hits give high values; shares compounds with KCC2 mod;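 active = thallium flux slope above the same plate's solvent-only control mean plus 3 SD; inconclusive = the two replicate wells disagree; inactive = no significant difference from solvent-only control wells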
KCC2 bumet counter = bumetanide-insensitive thallium flux in KCC2 cells with ouabain, counter-screen | shares compounds with KCC2 mod | HEK293-KCC2 + bumetanide/ouabain, thallium flux FluoZin2; hits give high values | normalized thallium flux at 10 µM | 3,700 tested, 49% active;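 active = thallium entry rate above the same plate's blocked-transporter control wells by more than 3 SD; inconclusive = the two repeat wells disagree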;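 note: raw slope of fluorescence over initial fluorescence between 10 and 20 s after thallium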
KCC2 secondary2 = KCC2 (human) modulation, second secondary assay; normalized thallium flux at 10 µM; HEK293-KCC2, thallium flux FluoZin2 fluorescence; actives lie on both sides; F/F0 rise rate, 10–20 s post-thallium; shares compounds with KCC2 mod; AID 1715; 3,700 tested, 23% active;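 active = thallium flux slope more than 3 SD above or below the plate's solvent-only control mean, mostly below; inconclusive = the two repeat wells disagreed; inactive = no significant shift from solvent-only controls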;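 note: raw slope with 0.1% DMSO as baseline and bumetanide as block control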
HEK counter1 = counter-screen for KCC2 modulators: effect in parental HEK293 cells; thallium flux FluoZin2, ouabain; baseline-ratio fluorescence slope, 10–20 s after thallium; shares compounds with KCC2 mod; thallium flux rate (normalised fluorescence) at 10 µM; 3,700 tested, 46% active; AID 1716;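 active = thallium flux rate significantly above the same plate's solvent-only control wells, beyond their mean plus 3 SD; inconclusive = the two replicate wells gave conflicting results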
KCC2 retest ouab = modulates human KCC2 on retest with ouabain. shares compounds with KCC2 mod. HEK293-KCC2, thallium flux FluoZin2 fluorescence; bidirectional: low = inhibitor, high = activator. raw Tl+ flux slope (below DMSO = inhibition, above = activation) at 10 µM. 3,700 tested, 48% active;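 active = thallium flux slope beyond 3 SD from same-plate DMSO control mean in most replicates, usually higher, sometimes lower; inconclusive = repeat tests gave conflicting results; inactive = no significant difference from controls in most replicates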;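 note: slope of initial-normalized fluorescence between seconds 10 and 20 after thallium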
HEK counter2 = acts in parental HEK cells, second KCC2 counter-screen. HEK293 parental, thallium flux FluoZin-2 fluorescence slope. thallium flux slope at 10 µM. shares compounds with KCC2 mod. 3,700 tested, 33% active;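 active = thallium flux slope above the same plate's solvent-control mean plus 3 SD in both duplicate wells; inconclusive = duplicate wells that disagreed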;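 note: run without ouabain in cells lacking the KCC2 cotransporter; slope of fluorescence scaled to its starting value between 10 and 20 s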
* = called active by the depositor; ? = inconclusive; · = no result given. Compounds with a hit are over-represented: about 12% of the library has one in this group of screens.

SMILES	Lmaj promast	WT yeast gro inh	KCC2 mod	m-calpain inh	ROMK primary	KCC2 secondary	KCC2 bumet counter	KCC2 secondary2	HEK counter1	KCC2 retest ouab	HEK counter2
CC(C)C(CCNC(=O)CC(Cc1ccccc1)c1ccco1)c1ccco1 (configuration not stated)	2.5	13.5	-4.46*	-58.9	·	?	0.00498	?	?	0.0156*	0.00954
CN1N=C(/C=C/c2ccccc2)CCC1=O	-10.2	29.9	·	37.4	0.64	·	·	·	·	·	·
Cc1ccc(S(=O)(=O)N2CCN(C(=O)c3ccc([N+](=O)[O-])cc3)C2)cc1	-4.4	-0.9	1.3	-21.9	-0.019	·	·	·	·	·	·
O=C(NC(=S)Nc1ccccc1N1CCCCC1)c1cccs1	91.3*	40.5	18.3*	28.0	0.209	?	0.0353*	0.0345	0.0509*	0.0425*	0.0158*
CC(=O)Nc1cccc(OCc2ccc(F)cc2)c1	19.7	5.0	-1.68	-5.4	-0.978	·	·	·	·	·	·
COc1ccc(C/C(C)=N/NC(=S)Nc2ccccc2F)cc1	-9.9	-8.0	55.4*	-8.6	0.206	0.0107	0.036*	0.0404	?	0.0391*	?
Cc1[nH]c2ccccc2c1Cc1n[nH]c(=S)n1C	-4.7	-8.2	-6.37*	-12.6	·	0.0098	0.0059	0.0237*	0.00751	0.0109*	0.0116
CC(Cc1ccccc1)C(=O)Nc1ccccc1 (configuration not stated)	-5.9	13.8	0.428	26.4	-0.549	·	·	·	·	·	·
COc1ccccc1CC(=O)Nc1cc2oc3ccccc3c2cc1OC	9.7	20.1	0.968	-27.6	·	·	·	·	·	·	·
COc1ccc(N=Nc2ccc(O)c3ncccc23)cc1	·	·	32*	4.2	·	0.0188	0.0344*	0.0319	0.02*	0.0269*	0.0189*
Cc1nn(-c2ccccc2)c(N2CCCC2)c1/C=N/NC(=O)c1cc(-c2cccnc2)nc2ccccc12	28.6	-0.2	-0.00186	-135.7	·	·	·	·	·	·	·
Cc1ccc(-c2csc3ncnc(SCC(N)=O)c23)cc1	-11.1	4.2	7.89*	-13.4	1.43	0.0178*	0.0603*	0.0383	?	0.0498*	?
CCCCNC(=O)c1onc(CSc2cccc3ccccc23)c1C(=O)O	-8.8	19.2	-4.76*	-113.5	·	0.00732	0.00596	0.0295	?	0.0179*	0.00939
COc1ccccc1/C=C/C(=O)NC(=S)NC(C)C	2.5	7.0	-1.53	2.0	0.514	·	·	·	·	·	·
COc1ccc(C2(O)CC3CCC(C2)N3c2nc(C)cc(C)c2C#N)cc1 (configuration not stated)	9.7	6.9	·	-203.2	0.442	·	·	·	·	·	·
Cc1cc(=S)nc(-c2ccccn2)[nH]1	·	·	80.8*	-6.7	1.54	0.0372*	0.0478*	0.0384	0.0411*	0.0435*	0.0164*
CCc1ccc(Nc2nnc(SC3CCOC3=O)s2)cc1 (configuration not stated)	1.8	-11.2	-5.31*	5.0	·	0.00636	?	0.0229*	0.00685	?	0.0103
CCCN1Cc2cccc(C(=O)Nc3ccc(C)cc3)c2C1=O	3.1	-4.8	·	-14.7	-0.465	0.00578	0.00432	0.028	0.0073	0.0179	0.00986
CC1(C)CN2C(=O)c3ccccc3C2(C)S1 (configuration not stated)	-6.2	2.7	-0.229	-25.0	-0.145	·	·	·	·	·	·
COc1cc(NC(=O)c2n[nH]c(=O)c3ccccc23)cc(OC)c1	·	·	-0.176	-33.9	·	·	·	·	·	·	·
CCOC(=O)c1cn(CC)c2cc(N3CCSCC3)c(F)cc2c1=O	3.2	15.1	8.04*	-147.7	-0.658	0.00647	0.00405	0.0319	0.00747	0.0187	0.00998
Cc1ccccc1C(=O)NC(=S)Nc1ccccc1[N+](=O)[O-]	6.7	2.8	14*	-8.4	·	0.00733	0.0129*	0.0284	0.0109*	0.0209	0.0115
O=C(c1ccc(COc2ccc3c(c2)CCC3)o1)N1CCN(c2ccccc2)CC1	-1.6	·	·	·	·	·	·	·	·	·	·
Cc1ccc(S(=O)(=O)N2CCN(C(=O)c3ccccc3)CC2)cc1	1.6	-0.2	0.232	-17.4	0.655	·	·	·	·	·	·
Cc1ccc(NS(=O)(=O)c2cc(NC(=O)c3cc4c(s3)CCCC4)ccc2C)c(C)c1	23.7	17.1	-1.64	-85.3	-1.05	·	·	·	·	·	·
SMILES	Lmaj promast	WT yeast gro inh	KCC2 mod	m-calpain inh	ROMK primary	KCC2 secondary	KCC2 bumet counter	KCC2 secondary2	HEK counter1	KCC2 retest ouab	HEK counter2
CCN(CC)CCOC(=O)C1(c2ccccc2)CCCC1	33.2	5.2	0.176	-1.7	-0.688	·	·	·	·	·	·
COc1ccc(-c2nnc(SCC(=O)c3ccc(C)o3)o2)cc1	0.0	5.8	0.526	-6.0	·	·	·	·	·	·	·
O=C(CSc1ncn[nH]1)OCN1C(=O)c2ccccc2C1=O	0.6	3.6	0.284	26.1	·	·	·	·	·	·	·
CC(C)c1cc(CN2CCN(Cc3ccc(F)c(F)c3)C(CCO)C2)[nH]n1 (configuration not stated)	6.4	3.4	-0.0077	11.6	-1.35	·	·	·	·	·	·
Cc1ccc(C(=O)Nc2nnc(-c3ccco3)o2)cc1	11.7	17.4	3.89	-3.4	·	·	·	·	·	·	·
Cc1nn(-c2ccccc2)c(C)c1/C=C/C(=O)OC(C)C(=O)Nc1ncc(Cl)cc1Cl (configuration not stated)	-0.1	7.9	-1.57	10.9	-0.666	·	·	·	·	·	·
O=C(NCc1ccc(Cl)cc1)c1n[nH]c([N+](=O)[O-])c1Cl	-4.0	-8.7	-3.79*	8.0	-0.509	0.00735	0.00566*	?	?	0.0157	0.0101
CCCCN(C)CCC(=O)Nc1ccc2c(c1)CCC2	32.4	-4.4	6.09*	-35.5	-0.107	0.00669	?	0.031	0.00798	0.0185	0.0113
NC(=O)SCC(=O)Nc1ccc(Cl)c(Cl)c1	98.0*	11.7	·	-0.8	-2.92	0.00729	0.0128*	0.0263*	0.0101*	0.0192	?
COC(=O)C1=C(C)N(c2cccc(C)c2)C(=O)/C1=C\c1cccs1	15.8	-1.7	-0.732	40.0	·	·	·	·	·	·	·
S=c1[nH]nc(COc2cccc(Cl)c2)n1Cc1ccccc1	-3.0	73.3*	20.2*	-13.8	-0.318	0.0103	0.0278*	0.0343	0.0148*	?	0.0118*
O=C(NCC1CCCN(C(=O)c2cccnc2)C1)c1ccc(-c2ccccc2)cc1 (configuration not stated)	-5.9	-16.3	-7.6*	-25.2	0.86	0.00902	0.00701	0.0271*	0.00449	0.0161*	0.0115
